Experimental data published in PubChem BioAssay (EPA / NIEHS).
“And” between values parts separate entries of the source, which are not always exact repeats. Equal values may be shown once. Records with an inconclusive call do not appear. The source holds several records for some structures; these can differ, active in one and inactive in another. The source made the active and inactive calls. Rule for the calls, unless noted: active = hit-call score of the fitted dose curve at least 0.9, where 1 is the maximum; inconclusive = response in the unintended direction; inactive = score below 0.9.

How the values were obtained:
[1] = target: Estrogen receptor beta (Homo sapiens) (UniProt Q92731); test: OT_ER_ERbERb_1440: Odyssey Thera (OT) 24-hour HEK293T Protein-Complementation Assay for Estrogen Receptor-beta/-beta Homodimer (AID 2283380);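 note: fluorescence gain from ER beta LBD homodimer complementation read by laser scanning cytometry; scored as signal increase over DMSO baseline for both agonists and antagonists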
In short: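 Fluorescence increase, nuclear for agonists or whole-cell for antagonists, relative to DMSO vehicle, quantified by laser scanning cytometer after fixation and Draq5 staining. Readout from 24 h treatment of HEK293T cells carrying complementation-paired ER beta LBD (aa 310-547).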

[2] = target: Estrogen receptor (Homo sapiens) (UniProt P03372); test: OT_ERa_GFPERaERE_0480: Odyssey Thera (OT) 8-hour HeLa Transcription Induction Assay for Estrogen Receptor (AID 2283381; active = hit-call score of the fitted dose curve at least 0.9, where 1 is the maximum; inactive = score below 0.9)
In short: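 Cells (HeLa) receive compound; after 8 h, reporter fluorescence is imaged and quantified by high-content analysis. Gain-of-signal relative to DMSO gives the endpoint.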

[3] = target: Estrogen receptor (Homo sapiens) (UniProt P03372); test: OT_ERa_GFPERaERE_0120: Odyssey Thera (OT) 2-hour HeLa Transcription Induction Assay for Estrogen Receptor (AID 2283382)
In short: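 Measures ESR1 pathway reporter gain-of-signal in HeLa cells after a 2-hour treatment, detected as fluorescent protein induction by microscopy, DMSO as baseline.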

[4] = target: Bile acid receptor (Homo sapiens) (UniProt Q96RI1); test: OT_FXR_FXRSRC1_0480: Odyssey Thera (OT) 8-hour HEK293T Protein-Complementation Assay for Farnesoid X receptor/SRC-1 Co-activator (AID 2283383)
In short: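 Co-activator recruitment to FXR was measured in living HEK293T cells, where interaction of the two fused partners restored an active fluorescent reporter. Signal gain after 8 h treatment was referenced to DMSO.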

[5] = target: Bile acid receptor (Homo sapiens) (UniProt Q96RI1); test: OT_FXR_FXRSRC1_1440: Odyssey Thera (OT) 24-hour HEK293T Protein-Complementation Assay for Farnesoid X receptor/SRC-1 Co-activator (AID 2283384)
In short: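 Cell-based binding reporter: interaction of FXR with SRC-1 brings reporter fragments together, giving a fluorescence signal read 24 h after dosing of HEK293T cells.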

[6] = target: Retinoic acid receptor RXR-alpha (Homo sapiens) (UniProt P19793); test: OT_NURR1_NURR1RXRa_0480: Odyssey Thera (OT) 8-hour HEK293T Protein Complementation Assay for Nurr1/retinoid X receptor (RXR) (AID 2283385)
In short: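 Compounds are applied to HEK293T cells carrying Nurr1 and RXRα linked to reporter fragments. After 8 h, fluorescence intensity reports heterodimer formation, with DMSO as baseline.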

[7] = target: Retinoic acid receptor RXR-alpha (Homo sapiens) (UniProt P19793); test: OT_NURR1_NURR1RXRa_1440: Odyssey Thera (OT) 24-hour HEK293T Protein Complementation Assay for Nurr1/retinoid X receptor (RXR) (AID 2283386)
In short: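 Measured as fluorescence from a reconstituted split reporter, this 24 h HEK293T complementation assay scores compound-induced gain of Nurr1/RXRα association relative to DMSO.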

[8] = target: Peroxisome proliferator-activated receptor gamma (Homo sapiens) (UniProt P37231); test: OT_PPARg_PPARgSRC1_0480: Odyssey Thera (OT) 8-hour Protein-Complementation Assay for Peroxisome Proliferator-activated Receptor Gamma / SRC-1 Co-activator (AID 2283387);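 note: nuclear to cytoplasmic split Venus YFP fluorescence ratio reporting PPARg SRC-1 interaction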
In short: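 Protein-fragment complementation of split Venus YFP reports PPARg/SRC-1 interaction in HEK293T (transfected 48 h before treatment), exposed 8 h. Readout: N/C fluorescence ratio at 488 nm from imaging, Draq5 for segmentation, positive fit relative to DMSO.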

[9] = target: Peroxisome proliferator-activated receptor gamma (Homo sapiens) (UniProt P37231); test: OT_PPARg_PPARgSRC1_1440: Odyssey Thera (OT) 24-hour Protein-Complementation Assay for Peroxisome Proliferator-activated Receptor Gamma/ SRC-1 Co-activator (AID 2283388);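 note: nuclear to cytoplasmic ratio of reconstituted Venus YFP fluorescence in fixed imaged cells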
In short: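 Readout: nuclear-to-cytoplasmic 488 nm fluorescence ratio, ≥350 cells per image, 8 images per well, after 24 h compound exposure of HEK293T expressing PPARg/SRC-1 split-YFP fusions. Activity fitted in positive direction against DMSO.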

[10] = CEETOX_H295R_11DCORT: CeeTox H295R High-throughput Steroidogenesis Assay for 11-Deoxycortisol (11DCORT) (AID 2283432; active = hit-call score of the fitted dose curve at least 0.9, where 1 is the maximum; inactive = score below 0.9;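 for AC50: 11-deoxycortisol secreted into the medium measured by LC-MS/MS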); settings: actives raise or lower the signal
In short: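 Human adrenal H295R cells were prestimulated with 10 uM forskolin for 48 h, then exposed to test chemical (0.1% DMSO final) for 48 h. Medium 11-deoxycortisol was quantified by MTBE extraction and HPLC-MS/MS; bidirectional fitting relative to DMSO.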

[11] = CEETOX_H295R_OHPREG: CeeTox H295R High-throughput Steroidogenesis Assay for OH-Pregnenolone (OHPREG) (AID 2283434; active = hit-call score of the fitted dose curve at least 0.9, where 1 is the maximum; inactive = score below 0.9); settings: actives raise or lower the signal
In short: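 Hormone levels in spent medium were measured by tandem mass spectrometry following liquid-liquid extraction. Cells (H295R) had been forskolin-stimulated (10 uM, 48 h) before a 48 h chemical exposure at 0.1% DMSO, with activity fitted in both directions against DMSO.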

[12] = CEETOX_H295R_OHPROG: CeeTox H295R High-throughput Steroidogenesis Assay for OH-Progesterone (OHPROG) (AID 2283435; active = hit-call score of the fitted dose curve at least 0.9, where 1 is the maximum; inactive = score below 0.9;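 for AC50: 17alpha-hydroxyprogesterone secreted into medium measured by HPLC-MS/MS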); settings: actives raise or lower the signal
In short: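 Secreted 17alpha-hydroxyprogesterone is read by tandem MS from media of forskolin-primed H295R cells dosed with chemical for 48 h. Activity is fitted in both directions against DMSO baseline; cytotoxic concentrations are re-tested diluted.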

[13] = CEETOX_H295R_CORTIC: CeeTox H295R High-throughput Steroidogenesis Assay for Corticosterone (CORTIC) (AID 2283437; active = hit-call score of the fitted dose curve at least 0.9, where 1 is the maximum; inactive = score below 0.9;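 note: corticosterone secreted into medium quantified by mass spectrometry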); settings: actives raise or lower the signal
In short: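 Corticosterone secreted into medium is measured by reverse-phase HPLC with tandem MS following liquid-liquid extraction. Cells are forskolin-stimulated (10 uM, 48 h) before 48 h test exposure; activity fitted in both directions against DMSO.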

[14] = CEETOX_H295R_CORTISOL: CeeTox H295R High-throughput Steroidogenesis Assay for Cortisol (AID 2283438; active = hit-call score of the fitted dose curve at least 0.9, where 1 is the maximum; inactive = score below 0.9;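 note: cortisol secreted into medium quantified by LC-MS/MS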); settings: actives raise or lower the signal
In short: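 Human adrenocortical H295R cells (passage ≤10) received test chemicals for 48 h after forskolin priming. Secreted cortisol was measured by LC-MS/MS.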

[15] = CEETOX_H295R_DOC: CeeTox H295R High-throughput Steroidogenesis Assay for DOC (AID 2283439; active = hit-call score of the fitted dose curve at least 0.9, where 1 is the maximum; inactive = score below 0.9); settings: actives raise or lower the signal
In short: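 Secreted DOC was quantified from H295R media by HPLC-MS/MS after 48 h chemical exposure following 48 h forskolin (10 uM) prestimulation. Values were fitted in both directions relative to DMSO, the negative control and baseline.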

[16] = CEETOX_H295R_ESTRADIOL: CeeTox H295R High-throughput Steroidogenesis Assay for Estradiol (AID 2283440; active = hit-call score of the fitted dose curve at least 0.9, where 1 is the maximum; inactive = score below 0.9;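 note: estradiol secreted into medium quantified by LC-MS/MS after dansyl derivatisation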); settings: actives raise or lower the signal
In short: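 H295R, 48 h forskolin (10 uM) prestim → 48 h compound, 0.1% DMSO final. Estradiol in medium: MTBE extraction, dansyl chloride derivatization, LC-MS/MS. Fit bidirectional vs DMSO baseline; MTT viability in same wells.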

[17] = CEETOX_H295R_ESTRONE: CeeTox H295R High-throughput Steroidogenesis Assay for Estrone (AID 2283441; active = hit-call score of the fitted dose curve at least 0.9, where 1 is the maximum; inactive = score below 0.9;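 note: estrone secreted into medium measured by LC-MS/MS after dansyl derivatization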); settings: actives raise or lower the signal
In short: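 H295R cells; 48 h forskolin (10 uM) prestimulation; 48 h compound exposure, 0.1% DMSO final. Medium estrone: MTBE extraction, dansyl derivatization, HPLC-MS/MS. Bidirectional fit vs DMSO.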

[18] = CEETOX_H295R_PROG: CeeTox H295R High-throughput Steroidogenesis Assay for Progesterone (PROG) (AID 2283442; active = hit-call score of the fitted dose curve at least 0.9, where 1 is the maximum; inactive = score below 0.9;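 for AC50: human H295R adrenal cells primed with 10 µM forskolin before dosing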); settings: actives raise or lower the signal
In short: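 Progesterone read-out: HPLC-MS/MS on MTBE extracts of conditioned medium after 48 h chemical exposure of forskolin-primed (10 uM, 48 h) H295R cells. Gain or loss of signal was fitted relative to DMSO baseline.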

[19] = read-out: Tumor necrosis factor receptor superfamily member 6 (Homo sapiens) (UniProt P25445); test: LTEA_HepaRG_FAS: Life Technologies and Expression Analysis (LTEA) Assay for Fas cell surface death receptor (FAS) using HepaRG (AID 2283447; active = hit-call score of the fitted dose curve at least 0.9, where 1 is the maximum; inactive = score below 0.9); settings: mRNA level, 48 h; actives raise or lower the signal
In short: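 FAS transcript level was measured by TaqMan qRT-PCR against three housekeeping genes after 48 h chemical exposure. Cells were HepaRG, 0.5% DMSO vehicle, with a top concentration of 100 uM and half-log dilutions over eight points, in duplicate.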

Measured: AC50

Chain of Retinoic acid receptor RXR-alpha (Homo sapiens) (P19793 whole entry, looked up, the tested form may be a part): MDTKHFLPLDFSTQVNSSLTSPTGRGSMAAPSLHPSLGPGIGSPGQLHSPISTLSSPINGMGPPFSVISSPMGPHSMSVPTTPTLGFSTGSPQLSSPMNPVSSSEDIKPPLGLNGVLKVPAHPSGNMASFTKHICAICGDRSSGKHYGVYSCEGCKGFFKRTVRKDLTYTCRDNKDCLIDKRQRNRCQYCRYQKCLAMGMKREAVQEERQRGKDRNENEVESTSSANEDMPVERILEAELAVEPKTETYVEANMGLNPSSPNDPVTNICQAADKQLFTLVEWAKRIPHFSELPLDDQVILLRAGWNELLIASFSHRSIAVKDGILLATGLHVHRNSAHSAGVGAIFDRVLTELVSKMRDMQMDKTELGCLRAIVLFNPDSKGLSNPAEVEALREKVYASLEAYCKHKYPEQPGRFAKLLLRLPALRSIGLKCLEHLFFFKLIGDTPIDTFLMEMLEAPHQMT
Chain of Peroxisome proliferator-activated receptor gamma (Homo sapiens) (P37231 whole entry, looked up, the tested form may be a part): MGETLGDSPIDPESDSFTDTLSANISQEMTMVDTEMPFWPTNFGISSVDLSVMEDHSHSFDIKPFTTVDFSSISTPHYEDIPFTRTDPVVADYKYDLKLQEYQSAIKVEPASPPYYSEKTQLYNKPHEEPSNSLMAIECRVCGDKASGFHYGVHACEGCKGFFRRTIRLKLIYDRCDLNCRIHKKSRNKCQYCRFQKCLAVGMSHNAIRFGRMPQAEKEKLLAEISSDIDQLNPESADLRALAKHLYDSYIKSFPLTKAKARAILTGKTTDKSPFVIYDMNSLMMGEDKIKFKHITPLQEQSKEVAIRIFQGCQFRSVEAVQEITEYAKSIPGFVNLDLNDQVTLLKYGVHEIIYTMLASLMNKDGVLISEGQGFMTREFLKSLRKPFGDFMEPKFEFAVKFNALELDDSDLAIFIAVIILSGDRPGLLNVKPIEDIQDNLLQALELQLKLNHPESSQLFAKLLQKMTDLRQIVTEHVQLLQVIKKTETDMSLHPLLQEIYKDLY
Chain of Bile acid receptor (Homo sapiens) (Q96RI1 whole entry, looked up, the tested form may be a part): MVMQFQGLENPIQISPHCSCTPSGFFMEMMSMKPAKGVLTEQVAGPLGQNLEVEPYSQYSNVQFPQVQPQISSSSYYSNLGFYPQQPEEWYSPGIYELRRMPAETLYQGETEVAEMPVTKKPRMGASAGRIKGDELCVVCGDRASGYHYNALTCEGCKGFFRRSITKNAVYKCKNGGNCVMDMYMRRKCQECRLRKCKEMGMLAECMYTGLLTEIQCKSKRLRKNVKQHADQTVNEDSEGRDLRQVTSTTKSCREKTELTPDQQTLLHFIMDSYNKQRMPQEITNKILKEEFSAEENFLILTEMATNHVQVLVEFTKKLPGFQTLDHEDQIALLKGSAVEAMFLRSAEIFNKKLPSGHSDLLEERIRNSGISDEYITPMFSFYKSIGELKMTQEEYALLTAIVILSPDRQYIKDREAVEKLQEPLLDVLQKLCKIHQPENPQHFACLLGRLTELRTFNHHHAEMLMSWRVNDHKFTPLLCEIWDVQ
Chain of Estrogen receptor (Homo sapiens) (P03372 whole entry, looked up): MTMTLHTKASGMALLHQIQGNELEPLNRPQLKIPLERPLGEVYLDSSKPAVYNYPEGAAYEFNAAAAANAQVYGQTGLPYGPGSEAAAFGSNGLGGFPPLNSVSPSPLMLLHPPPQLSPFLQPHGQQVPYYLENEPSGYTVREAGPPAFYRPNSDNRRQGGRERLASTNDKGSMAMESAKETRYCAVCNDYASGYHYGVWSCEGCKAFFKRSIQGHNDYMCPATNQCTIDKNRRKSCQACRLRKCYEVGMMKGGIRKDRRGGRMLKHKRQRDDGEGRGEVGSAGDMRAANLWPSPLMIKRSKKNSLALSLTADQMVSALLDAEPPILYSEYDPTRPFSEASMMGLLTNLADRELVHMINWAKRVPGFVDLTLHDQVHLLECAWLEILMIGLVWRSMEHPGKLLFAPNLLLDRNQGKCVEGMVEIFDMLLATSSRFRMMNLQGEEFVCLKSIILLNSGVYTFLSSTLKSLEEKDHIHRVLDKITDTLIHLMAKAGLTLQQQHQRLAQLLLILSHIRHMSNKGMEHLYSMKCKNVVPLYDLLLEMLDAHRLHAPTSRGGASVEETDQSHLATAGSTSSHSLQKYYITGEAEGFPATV
Chain of Estrogen receptor beta (Homo sapiens) (Q92731 whole entry, looked up, the tested form may be a part): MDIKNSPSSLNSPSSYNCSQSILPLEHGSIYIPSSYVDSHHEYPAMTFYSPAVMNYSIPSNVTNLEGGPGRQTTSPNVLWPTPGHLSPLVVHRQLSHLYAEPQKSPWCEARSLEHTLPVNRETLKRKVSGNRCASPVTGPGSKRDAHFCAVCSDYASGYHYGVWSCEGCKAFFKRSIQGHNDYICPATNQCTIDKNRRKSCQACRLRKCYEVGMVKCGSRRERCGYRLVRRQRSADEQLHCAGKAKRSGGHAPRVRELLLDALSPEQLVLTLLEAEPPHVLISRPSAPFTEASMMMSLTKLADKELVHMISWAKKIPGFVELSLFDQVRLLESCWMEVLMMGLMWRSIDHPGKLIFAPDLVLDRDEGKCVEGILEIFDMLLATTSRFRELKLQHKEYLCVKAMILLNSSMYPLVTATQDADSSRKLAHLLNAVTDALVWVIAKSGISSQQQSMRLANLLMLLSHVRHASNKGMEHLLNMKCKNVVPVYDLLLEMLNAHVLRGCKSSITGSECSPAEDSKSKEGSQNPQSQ

CCc1nn(C2CCCCC2)c2cc(C3(C#N)CCC(C(=O)O)CC3)ccc12 (configuration not stated)
inactive: [1] | [2] | [3] | [6] | [8] | [9] | [10] | [11] | [12] | [13] | [14] | [15] | [16] | [17] | [18]
active: [4] 23.6 µM | [5] 41.3 µM | [6] 76.9 µM | [7] 79.7 µM and 73.6 µM | [19] 31.1 µM

OCCC(F)(F)C(F)(F)C(F)(F)C(F)(F)C(F)(F)C(F)(F)F
inactive: [1] | [2] | [4] | [5] | [6] | [7] | [8] | [9] | [19]
active: [3] 11.6 µM

CC(C)(C)CC(C)(C)c1ccc(O)c(-n2nc3ccccc3n2)c1
active: [4] 35.7 µM | [5] 34.5 µM | [6] 75.6 µM and 79 µM | [7] 30 µM and 84.7 µM
inactive: [1] | [2] | [3] | [8] | [9] | [19]

OC1CCC(C2CCCCC2)CC1 (configuration not stated)
active: [1] 57.8 µM and 49.5 µM and 59.4 µM | [4] 55.7 µM and 35.6 µM and 50 µM | [13] 23.2 µM
inactive: [1] | [2] | [3] | [4] | [5] | [6] | [7] | [8] | [9] | [10] | [12] | [14] | [15] | [16] | [18] | [19]

O=C(O)Cc1cc(I)c(Oc2cc(I)c(O)c(I)c2)c(I)c1
inactive: [1] | [19]
active: [2] 44.5 µM | [3] 48.3 µM | [6] 11.6 µM | [7] 6.55 µM | [8] 10.6 µM | [9] 11.8 µM

CCCCCCCC(=O)O
active: [1] 21.3 µM | [2] 22.1 µM
inactive: [3] | [6] | [7] | [8] | [9] | [19]

N#C[C@@H]1CC(F)(F)CN1C(=O)CNC1CC2CCC(C1)N2c1ncccn1 (some centres not stated)
inactive: [1] | [2] | [3] | [5] | [6] | [7] | [8] | [9] | [19]

CCCCC(CC)COC(=O)CCCCC(=O)OCC(CC)CCCC (configuration not stated)
inactive: [1] | [2] | [3] | [4] | [5] | [6] | [8] | [9] | [19]

COc1ccc([N+](=O)[O-])cc1N
active: [10] 50 µM | [12] 6.07 µM | [13] 8.72 µM | [14] 44.6 µM | [15] 10.6 µM | [18] 14.2 µM
inactive: all other assays above

CC[C@H](C)[C@@H](C(=O)O)n1sc2ccccc2c1=O
inactive: [1] | [2] | [3] | [4] | [6] | [7] | [8] | [9] | [19]

CC(=O)CC(C)(C)O
inactive: [1] | [2] | [3] | [4] | [5] | [7] | [8] | [9] | [19]

CN(C)C=O
inactive: [1] | [2] | [3] | [4] | [5] | [6] | [7] | [8] | [9] | [19]

C[C@@H]1C[C@H]2[C@@H]3CCC4=CC(=O)C=C[C@]4(C)[C@@]3(F)[C@@H](O)C[C@]2(C)[C@@]1(O)C(=O)COP(=O)(O)O
not listed: [4] | [5]
inactive: all other assays above

CCCCCCCCCCCCN1CCCC1=O
active: [4] 11.6 µM | [5] 11.2 µM | [6] 12.4 µM | [7] 11.7 µM
inactive: [1] | [2] | [3] | [8] | [9] | [19]

CCN(CC)CCNc1ccc(CNC=O)c2sc3ccc(OC)cc3c(=O)c12
active: [3] 20.2 µM | [4] 11.6 µM | [5] 11.9 µM | [6] 11.4 µM and 11.9 µM | [7] 11.7 µM and 11.8 µM
inactive: [1] | [2] | [8] | [9] | [19]

C=C(C)C(=O)OCCC(F)(F)C(F)(F)C(F)(F)C(F)(F)C(F)(F)C(F)(F)F
active: [3] 12.5 µM
inactive: [1] | [2] | [4] | [5] | [6] | [7] | [8] | [9] | [19]
